Test [1] in a line: BSK_LPS_PGE2: BioMAP Diversity Plus: LPS Assay for Prostaglandin E2 (PGE2) Biomarker Activity (AID 2283082).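 As to AC50: secreted prostaglandin E2 measured by ELISA in LPS-stimulated co-culture.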 The settings on record: primary human HUVEC with PBMC; actives raise or lower the signal. Put shortly:
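Compounds were added to the LPS co-culture of endothelium and PBMC, and PGE2 was measured by ELISA after 24 h. Responses in either direction were fitted with DMSO as baseline.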

Read-out in test [2]: Macrophage colony-stimulating factor (MCSF), CSF1 (gene 1435)
Put plainly: BSK_LPS_MCSF: BioMAP Diversity Plus: LPS Assay for Macrophage colony-stimulating factor (MCSF) Biomarker Activity (AID 2283083). The settings on record: primary human HUVEC with PBMC; actives raise or lower the signal. The method, boiled down: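 HUVEC + PBMC co-culture (human primary), 24 h post-dose; M-CSF by ELISA; gain/loss of signal fitted bidirectionally vs DMSO baseline.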

Read-out in test [3]: Tissue Factor, F3 (gene 2152)
Put plainly: BSK_LPS_TissueFactor: BioMAP Diversity Plus: LPS Assay for Tissue Factor Biomarker Activity (AID 2283084). The settings on record: primary human HUVEC with PBMC; actives raise or lower the signal. Put shortly: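 HUVEC/PBMC co-culture, LPS-activated; CD142 ELISA read 24 h post-dose; bidirectional curve fit vs DMSO negative control.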

Read-out in test [4]: Tumor necrosis factor (Homo sapiens) (UniProt P01375)
Put plainly: BSK_LPS_TNFa: BioMAP Diversity Plus: LPS Assay for Tumour Necrosis Factor alpha (TNFa) Biomarker Activity (AID 2283085). The settings on record: primary human HUVEC with PBMC; actives raise or lower the signal. Put shortly: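 Cells (umbilical vein endothelium plus peripheral blood mononuclear cells) were dosed with chemical, incubated 24 h, then TNFa was quantified by ELISA; values derive from bidirectional fitting with DMSO as baseline.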

Read-out in test [5]: Vascular cell adhesion molecule 1 (VCAM1), VCAM1 (gene 7412)
Put plainly: BSK_LPS_VCAM1: BioMAP Diversity Plus: LPS Assay for Vascular cell adhesion molecule 1 (VCAM1) Biomarker Activity (AID 2283086). The settings on record: primary human HUVEC with PBMC; actives raise or lower the signal. The method, boiled down:
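Cells are dosed in an LPS-stimulated endothelial/mononuclear co-culture and, after 24 h, VCAM-1 is quantified by ELISA. Activity in either direction is fitted relative to the DMSO negative control.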

Read-out in another test: CD38, CD38 (gene 952)
In words: BSK_SAg_CD38: BioMAP Diversity Plus: SAg Assay for CD38 Biomarker Activity (AID 2283087). The settings on record: primary human HUVEC with PBMC; actives raise or lower the signal. Put shortly:
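CD38 quantified by ELISA (fluorescence) in a superantigen-activated endothelial cell–PBMC co-culture at 24 h post-dose. Activity fitted in both directions relative to DMSO; parallel SRB and Alamar Blue cytotoxicity read-outs.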

Read-out in the next test: CD40, CD40 (gene 958)
Put plainly: BSK_SAg_CD40: BioMAP Diversity Plus: SAg Assay for CD40 Biomarker Activity (AID 2283088). The conditions noted are these: primary human HUVEC with PBMC; actives raise or lower the signal. The method, boiled down:
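HUVEC/PBMC co-culture, 24 h post-dose; CD40 by ELISA, fluorescence intensity; bidirectional fit vs DMSO negative control.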

Read-out in another test: CD69, CD69 (gene 969)
Put plainly: BSK_SAg_CD69: BioMAP Diversity Plus: SAg Assay for CD69 Biomarker Activity (AID 2283089).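 As to AC50: cell surface CD69 protein quantified by ELISA with fluorescence detection.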 The conditions noted are these: primary human HUVEC with PBMC; actives raise or lower the signal. Put shortly:
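Endothelial/PBMC co-culture; chemical added; 24 h incubation; CD69 ELISA with fluorescence detection; bidirectional fit vs DMSO.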

Read-out in test [6]: Monocyte Chemoattractant Protein-1 (MCP1), CCL2 (gene 6347)
Put plainly: BSK_SAg_MCP1: BioMAP Diversity Plus: SAg Assay for Monocyte Chemoattractant Protein-1 (MCP1) Biomarker Activity (AID 2283090). The conditions noted are these: primary human HUVEC with PBMC; actives raise or lower the signal. The method, boiled down: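 Values derive from bidirectional fitting of ELISA-measured MCP1 against DMSO controls. Readings were taken 24 h after dosing human vascular endothelial cells co-cultured with peripheral blood mononuclear cells under superantigen stimulation.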

Read-out in test [7]: E-selectin (Homo sapiens) (UniProt P16581)
Put plainly: BSK_SAg_Eselectin: BioMAP Diversity Plus: SAg Assay for Eselectin Biomarker Activity (AID 2283091). The settings on record: primary human HUVEC with PBMC; actives raise or lower the signal. The method, boiled down:
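E-selectin ELISA readout at 24 h post-dosing in human umbilical vein endothelial cell/PBMC co-culture; gain or loss of signal fitted relative to DMSO baseline.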

Read-out in test [8]: Monokine induced gamma interferon (MIG), CXCL9 (gene 4283)
In words: BSK_SAg_MIG: BioMAP Diversity Plus: SAg Assay for Monokine induced gamma interferon (MIG) Biomarker Activity (AID 2283092). The settings on record: primary human HUVEC with PBMC; actives raise or lower the signal. The method, boiled down:
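Measures CXCL9 protein by ELISA in a human vascular primary-cell co-culture (umbilical vein endothelium with PBMC) 24 h after chemical addition. Activity is scored up or down from the DMSO control.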

The nature of test [9]: BSK_SAg_PBMCCytotoxicity: PBMC Cytotoxicity Assessment in the BioMAP Diversity Plus: SAg Assay (AID 2283093).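 Also: fitted both ways against DMSO so a hit may be loss or gain of signal.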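 As to AC50: PBMC superantigen activated with SEB plus TSST-1 one hour after compound addition.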 The settings on record: primary human HUVEC with PBMC. The method, boiled down:
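PBMC viability by Alamar Blue reduction, fluorescence read at 546/580 nm after 6 h dye exposure. Cells were dosed 1 h before SEB plus TSST-1 activation (20 ng/mL final each), then held 90 h; endothelial/PBMC human co-culture.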

Read-out in test [10]: Interleukin-8 (IL8), CXCL8 (gene 3576)
In words: BSK_SAg_IL8: BioMAP Diversity Plus: SAg Assay for Interleukin-8 (IL8) Biomarker Activity (AID 2283094). The settings on record: primary human HUVEC with PBMC; actives raise or lower the signal. The method, boiled down:
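Chemicals were dosed onto a human endothelial–PBMC co-culture, and IL-8 was quantified by ELISA after 24 h. Both increases and decreases were fitted relative to DMSO.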

Test [11] in a line: BSK_SAg_Proliferation: Cell Proliferation Assessment in the BioMAP Diversity Plus: SAg Assay (AID 2283095).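 Also: relative cell number as total protein by SRB absorbance in sub-confluent culture.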 The conditions noted are these: primary human HUVEC with PBMC. The method, boiled down: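 Absorbance of sulforhodamine B at 560 nm reports total protein in a human vascular endothelial/PBMC co-culture after 96 h chemical exposure. Gain or loss of signal is fitted in both directions against DMSO.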

Test [12] has as its target human CYP1A2, CYP1A2 (gene 1544) (UniProt P05177). Put plainly: NVS_ADME_hCYP1A2: NovaScreen (NVS) CYP450-related Enzyme Activity (ADME) Assay for human CYP1A2 (AID 2283102; active = hit-call score of the fitted dose curve at least 0.9, where 1 is the maximum;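 as to AC50: potency for inhibition since loss of fluorescence marks reduced CYP1A2 activity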). Put shortly: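 Fluorescence-intensity enzyme activity read-out, taken 0.5 h post-dosing, using insect-cell-derived recombinant CYP1A2 and specific fluorescent substrate. Acetonitrile served as negative control/baseline. Single-concentration duplicate screen at 10 uM, then concentration-response follow-up.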

Test [13] can be described thus: BSK_SAg_SRB: Viability Assessment in the BioMAP Diversity Plus: SAg Assay (AID 2283096).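 Also: cells read one day after compound addition; hits may be either gain or loss of signal compared with DMSO.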 The settings on record: primary human HUVEC with PBMC. The method, boiled down:
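Compounds were added to a human vascular co-culture of umbilical vein endothelium and PBMC. After 24 h, parallel cultures were fixed with 10% TCA, stained with 0.1% sulforhodamine B and read at 560 nm. Gain or loss of signal was fitted relative to DMSO.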

In test [14] the target is human CYP1A1, CYP1A1 (gene 1543) (UniProt P04798). In words: NVS_ADME_hCYP1A1: NovaScreen (NVS) CYP450-related Enzyme Activity (ADME) Assay for human CYP1A1 (AID 2283100; active = hit-call score of the fitted dose curve at least 0.9, where 1 is the maximum). Put shortly: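 Read-out: fluorescence intensity from enzymatic turnover of substrate by recombinant CYP1A1, loss of signal indicating inhibition. Incubation 1 h post-dose. Primary single-point 10 uM in duplicate; actives rerun singly with top concentration 20 uM.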

Test [15] concerns the target human CYP2B6, CYP2B6 (gene 1555) (UniProt P20813). Put plainly: NVS_ADME_hCYP2B6: NovaScreen (NVS) CYP450-related Enzyme Activity (ADME) Assay for human CYP2B6 (AID 2283101; active = hit-call score of the fitted dose curve at least 0.9, where 1 is the maximum). The method, boiled down:
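Recombinant protein, specific fluorescent substrate, read at 1 h post-dosing. Primary: single 10 uM, duplicate; follow-up: concentration series. Activity = signal loss vs acetonitrile baseline, with positive and negative controls on every plate.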

The target in test [16] is human CYP19A1, CYP19A1 (gene 1588) (UniProt P11511). In words: NVS_ADME_hCYP19A1: NovaScreen (NVS) CYP450-related Enzyme Activity (ADME) Assay for human CYP19A1 (AID 2283098; active = hit-call score of the fitted dose curve at least 0.9, where 1 is the maximum). Put shortly: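 Fluorescence intensity read-out; activity taken as signal loss relative to acetonitrile vehicle. Extracted enzyme, specific substrate, no cells, 0.5 h exposure. Duplicate single-point screen at 10 uM, then concentration–response follow-up for actives.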

Records with an inconclusive call do not appear. Activity calls are given as the source filed them. The calls were made as follows, unless noted: active = hit-call score of the fitted dose curve at least 0.9, where 1 is the maximum; inactive = score below 0.9.

What is called AC50 is the concentration giving half of the maximal activity seen.

Sequence of Tumor necrosis factor (Homo sapiens) (P01375 whole entry, looked up): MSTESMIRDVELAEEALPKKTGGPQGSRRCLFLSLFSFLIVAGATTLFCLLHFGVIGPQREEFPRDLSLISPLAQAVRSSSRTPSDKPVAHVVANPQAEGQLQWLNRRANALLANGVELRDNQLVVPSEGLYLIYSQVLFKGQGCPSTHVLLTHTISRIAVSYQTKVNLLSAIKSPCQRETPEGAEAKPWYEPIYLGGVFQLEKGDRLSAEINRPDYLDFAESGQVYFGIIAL
Sequence of E-selectin (Homo sapiens) (P16581 whole entry, looked up): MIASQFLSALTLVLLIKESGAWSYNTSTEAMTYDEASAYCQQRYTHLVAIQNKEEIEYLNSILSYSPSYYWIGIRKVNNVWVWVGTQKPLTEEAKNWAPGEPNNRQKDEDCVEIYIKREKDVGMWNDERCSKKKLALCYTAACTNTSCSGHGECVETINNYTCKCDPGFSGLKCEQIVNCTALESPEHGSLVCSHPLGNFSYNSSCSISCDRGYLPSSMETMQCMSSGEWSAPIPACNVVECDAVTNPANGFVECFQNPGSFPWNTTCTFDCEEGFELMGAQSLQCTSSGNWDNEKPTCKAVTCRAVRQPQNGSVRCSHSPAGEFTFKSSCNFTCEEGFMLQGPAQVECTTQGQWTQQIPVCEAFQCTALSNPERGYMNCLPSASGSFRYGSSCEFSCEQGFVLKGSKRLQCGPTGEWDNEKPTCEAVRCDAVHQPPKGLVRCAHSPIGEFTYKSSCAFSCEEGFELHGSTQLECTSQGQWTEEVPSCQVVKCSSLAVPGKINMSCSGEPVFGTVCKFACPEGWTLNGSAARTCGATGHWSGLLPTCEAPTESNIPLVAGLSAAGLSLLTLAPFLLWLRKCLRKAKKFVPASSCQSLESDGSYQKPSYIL
Sequence of human CYP1A2, CYP1A2 (gene 1544) (P05177 whole entry, looked up): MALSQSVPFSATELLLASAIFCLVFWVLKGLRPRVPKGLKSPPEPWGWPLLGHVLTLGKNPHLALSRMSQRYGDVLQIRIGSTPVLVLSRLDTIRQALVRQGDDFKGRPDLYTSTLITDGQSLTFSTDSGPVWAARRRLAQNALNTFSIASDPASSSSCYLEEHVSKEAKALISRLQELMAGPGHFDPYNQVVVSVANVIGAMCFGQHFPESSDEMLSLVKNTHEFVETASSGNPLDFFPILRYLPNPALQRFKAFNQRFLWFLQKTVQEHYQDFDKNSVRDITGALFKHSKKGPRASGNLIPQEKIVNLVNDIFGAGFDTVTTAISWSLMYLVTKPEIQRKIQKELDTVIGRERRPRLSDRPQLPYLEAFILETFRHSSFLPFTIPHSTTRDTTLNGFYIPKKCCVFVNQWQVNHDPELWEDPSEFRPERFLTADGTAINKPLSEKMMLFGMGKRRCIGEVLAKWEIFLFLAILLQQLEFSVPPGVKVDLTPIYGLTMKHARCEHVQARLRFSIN
Sequence of human CYP1A1, CYP1A1 (gene 1543) (P04798 whole entry, looked up): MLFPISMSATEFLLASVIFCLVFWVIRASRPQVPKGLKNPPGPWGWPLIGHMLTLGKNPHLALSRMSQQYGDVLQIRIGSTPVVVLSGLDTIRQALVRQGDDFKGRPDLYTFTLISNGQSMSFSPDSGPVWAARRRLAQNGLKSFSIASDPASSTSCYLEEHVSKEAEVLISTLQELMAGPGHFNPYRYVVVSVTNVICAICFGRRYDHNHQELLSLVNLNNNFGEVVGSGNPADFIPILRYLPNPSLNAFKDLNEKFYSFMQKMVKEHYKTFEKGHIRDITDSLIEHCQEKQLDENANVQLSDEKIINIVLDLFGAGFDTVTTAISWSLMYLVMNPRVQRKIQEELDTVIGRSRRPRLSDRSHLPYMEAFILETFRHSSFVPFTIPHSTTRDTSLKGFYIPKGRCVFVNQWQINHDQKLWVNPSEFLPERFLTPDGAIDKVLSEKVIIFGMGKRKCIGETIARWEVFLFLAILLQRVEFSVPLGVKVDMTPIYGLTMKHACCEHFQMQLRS
Sequence of human CYP19A1, CYP19A1 (gene 1588) (P11511 whole entry, looked up): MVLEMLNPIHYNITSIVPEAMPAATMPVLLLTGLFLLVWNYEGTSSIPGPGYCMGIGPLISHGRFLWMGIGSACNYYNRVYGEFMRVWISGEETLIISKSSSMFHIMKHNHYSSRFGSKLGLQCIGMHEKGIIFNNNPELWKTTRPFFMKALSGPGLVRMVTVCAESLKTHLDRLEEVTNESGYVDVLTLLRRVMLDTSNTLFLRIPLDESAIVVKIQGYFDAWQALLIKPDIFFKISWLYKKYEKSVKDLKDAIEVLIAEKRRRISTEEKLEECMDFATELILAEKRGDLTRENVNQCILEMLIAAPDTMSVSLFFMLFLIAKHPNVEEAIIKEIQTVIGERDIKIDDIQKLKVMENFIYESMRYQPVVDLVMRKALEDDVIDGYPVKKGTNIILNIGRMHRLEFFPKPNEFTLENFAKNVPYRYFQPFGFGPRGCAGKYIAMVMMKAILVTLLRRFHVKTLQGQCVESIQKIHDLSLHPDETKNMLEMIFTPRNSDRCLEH
Sequence of human CYP2B6, CYP2B6 (gene 1555) (P20813 whole entry, looked up): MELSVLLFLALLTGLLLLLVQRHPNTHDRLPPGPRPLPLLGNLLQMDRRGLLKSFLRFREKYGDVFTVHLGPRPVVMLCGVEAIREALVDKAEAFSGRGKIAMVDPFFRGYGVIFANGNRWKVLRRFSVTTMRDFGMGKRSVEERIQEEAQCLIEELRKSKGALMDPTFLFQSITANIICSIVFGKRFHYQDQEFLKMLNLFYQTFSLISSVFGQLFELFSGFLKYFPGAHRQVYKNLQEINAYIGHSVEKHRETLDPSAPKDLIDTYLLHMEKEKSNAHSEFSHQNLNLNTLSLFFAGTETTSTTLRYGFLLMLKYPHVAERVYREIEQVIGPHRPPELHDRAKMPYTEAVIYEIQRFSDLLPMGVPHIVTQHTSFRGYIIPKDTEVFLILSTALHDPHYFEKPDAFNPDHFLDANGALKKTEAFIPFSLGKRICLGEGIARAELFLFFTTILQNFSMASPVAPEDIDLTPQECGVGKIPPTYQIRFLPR

On to `N#CC(Br)(Br)C(N)=O`, for which the outcome in test [1] was “inactive”; in [2] it was “inactive”; in test [3] it was “inactive”; in test [4] it was “inactive”; in [5] it was “inactive”; with CD38, CD38 (gene 952) it was “inactive”. Besides, the outcome with CD40, CD40 (gene 958) is “inactive”; in the test with CD69, CD69 (gene 969), “inactive”; in [6] it was “inactive”; in [7], “inactive”; in test [8] it was “inactive”; in test [9], “inactive”. The result in [10], in test [11] and in test [12] was inactive.

`CC(C)COC(=O)c1ccccc1C(=O)OCC(C)C`: the AC50 in test [1] is 9.78 µM (active); in test [5] it was 20 µM (active); with CD69, CD69 (gene 969) it was 20 µM (active); in test [7] it was 20 µM (active); in test [9] it was 37 µM (active); in test [11], 30.3 µM (active). Also, the concentration at half-maximal activity (AC50) in [12] is 7.52 µM (active). Also, the outcome is “inactive” in test [2]; “inactive” in test [3]; “inactive” in test [4]; “inactive” in the test with CD38, CD38 (gene 952); “inactive” in the test with CD40, CD40 (gene 958); “inactive” in [6]. For the same molecule, the outcome in test [8], in test [10] and in [13] was inactive.

In the case of `Nc1ccc(Oc2ccc(N)cc2)cc1`, the results for the AC50 in test [1] and in test [15] were 12.7 µM (active) and 2.57 µM (active), respectively. Further, the outcome is “inactive” in test [2]; “inactive” in [3]; “inactive” in test [4]; “inactive” in test [5]; “inactive” in the test with CD38, CD38 (gene 952); “inactive” with CD40, CD40 (gene 958). For the same molecule, the outcome in the test with CD69, CD69 (gene 969) is “inactive”; in test [6], “inactive”; in test [7], “inactive”; in [8] it was “inactive”; in test [9] it was “inactive”; in [10] it was “inactive”. In addition, the result in [11] and in [14] was inactive.

Take `CS(=O)(=O)NC(=O)c1cc(Oc2ccc(C(F)(F)F)cc2Cl)ccc1[N+](=O)[O-]`: the outcome in [1] is “inactive”; in test [2], “inactive”; in test [3], “inactive”; in [4] it was “inactive”; in test [5] it was “inactive”; with CD38, CD38 (gene 952), “inactive”. In addition, the outcome was “inactive” with CD40, CD40 (gene 958); “inactive” with CD69, CD69 (gene 969); “inactive” in [6]; “inactive” in test [7]; “inactive” in test [8]; “inactive” in test [9]. Moreover, the outcome in [10], in test [11], in [13] and in test [16] was inactive.

Turning to `CN(C)C(=O)Nc1ccc(Cl)cc1`, the outcome in [1] is “inactive”; in [2], “inactive”; in test [3], “inactive”; in test [4] it was “inactive”; in [5], “inactive”; with CD38, CD38 (gene 952) it was “inactive”. The outcome in the test with CD40, CD40 (gene 958) is “inactive”; in the test with CD69, CD69 (gene 969) it was “inactive”; in test [6], “inactive”; in test [7], “inactive”; in test [8] it was “inactive”; in test [9], “inactive”. Also, the result in test [10] was inactive. Moreover, the AC50 was 20 µM (active) in test [11] and 6.62 µM (active) in test [12].

The values above are taken from PubChem BioAssay (EPA / NIEHS).
